From PubChem BioAssay (EPA / NIEHS) come the findings set out here.

One may read the AC50 as the midpoint of the concentration-response curve, whichever way the signal moves.

Activity calls are given as the source filed them. How the source made its calls: active means hit-call score of the fitted dose curve at least 0.9, where 1 is the maximum; inactive means score below 0.9.

Read-out in this experiment: Interferon-gamma inducible Protein 10 (IP10), CXCL10 (gene 3627)
Description: BSK_BE3C_IP10: BioMAP Diversity Plus: BE3C Assay for Interferon-gamma inducible Protein 10 (IP10) Biomarker Activity (AID 2283034). The following applies: primary human bronchial epithelial cells; actives raise or lower the signal. How it is done: BSK_BE3C is a cell-based, multiplexed-readout assay that uses bronchial epithelial cell, a human lung primary cell, with measurements taken at 24 hours after chemical dosing in a 96-well plate.BSK_BE3C_IP10 is an assay component measured in the BSK_BE3C assay. It measures IP-10 antibody related to regulation of gene expression using ELISA technology.Data from the assay component BSK_BE3C_IP10 was analyzed into 1 assay endpoint. This assay endpoint, BSK_BE3C_IP10, was analyzed with bidirectional fitting relative to DMSO as the negative control and baseline of activity. Using a type of binding reporter, gain or loss-of-signal activity can be used to understand changes in the signaling as they relate to the gene CXCL10. Furthermore, this assay endpoint can be referred to as a primary readout, because this assay has produced multiple assay endpoints where this one serves a signaling function. To generalize the intended target to other relatable targets, this assay endpoint is annotated to the cytokine intended target family, where the subfamily is chemotactic factor.
The levels of cell surface (or secreted, indicated by the prefix "s") biomarker endpoints were measured by ELISA. Overt cytotoxicity to cells in confluent adherent cultures (all systems other than the BT system) was assessed by measuring total protein levels using sulforhodamine B (SRB) staining in parallel cultures at the time of biomarker measurements, indicated as SRB endpoints. For proliferation assays for adherent cell types, individual cell types are cultured at sub-confluence and relative cell numbers quantified by SRB staining at time points optimized for each system (48 h: 3C and CASM3C systems; 72 h: BT and HDF3CGF systems; 96 h: SAg system). SRB was performed by staining cells with 0.1% SRB after fixation with 10% TCA and reading wells at 560 nm.Viability and proliferation of PBMC (T cells) was quantified by Alamar Blue reduction for the SAg and BT systems. For PBMC viability (referred to as PBMC Cytotoxicity within the assay endpoint names), cells were plated (75,000/well in a 96-well plate) and then chemical samples added for 1 h before addition of activators, SEB and TSST-1 (20 ng/mL final concentration each). Cells were incubated for 90 h. Then, Alamar Blue (20 uL/well) (Invitrogen, Cat DAL1100) was added for 6 h, and the plates were read with a fluorescence microplate reader at 546/580 nm (excitation/emission). For PBMC proliferation, cells were plated and activated as above but incubated for only 16 h prior to addition of Alamar Blue. Plates were read after 6 h.
In the case of `CCN1CCC2(CC1)COc1cc3c(cc12)N(C(=O)c1ccc(-c2ccc(-c4nnc(C)o4)cc2C)cc1)CC3`, the AC50 was 14.4 µM (active).
Regarding `CCCCC(CC)CO[N+](=O)[O-]` (stereo not given), the outcome was inactive.
For the molecule `O=C1C2(Cl)C3(Cl)C4(Cl)C(Cl)(Cl)C5(Cl)C3(Cl)C1(Cl)C5(Cl)C24Cl` (stereo not given), the AC50 was 7.91 µM (active).
Turning to `CCNc1nc(NC(C)(C)C)nc(SC)n1`, the outcome was inactive.
As to `CCCCCCCCc1ccc(O)cc1`, the AC50 is 31.9 µM (active).
`CC12CC1(C)C(=O)N(c1cc(Cl)cc(Cl)c1)C2=O` (stereo not given): the outcome was inactive.
Take `COC(=O)c1sccc1S(=O)(=O)NC(=O)Nc1nc(C)nc(OC)n1`: the result was inactive.
On the same count and under the same terms, as for `O=Cc1cccc(Oc2ccccc2)c1`, the entry is “inactive”.
Turning to `ClC(Cl)=C(Cl)C(Cl)=C(Cl)Cl`, the AC50 was 31.5 µM (active).
Regarding `ClCC(Cl)CCl`, the result was inactive.
The same measure, in the same setting: as for `CC1(C)Cc2cccc(O)c2O1`, the entry is “inactive”.
With `O=[N+]([O-])c1ccc(O)c([N+](=O)[O-])c1`, the AC50 was 29.8 µM (active).
Consider `COc1cc(OC)nc(NC(=O)NS(=O)(=O)c2ncccc2C(=O)N(C)C)n1`, for which the result was inactive.
Take `Nc1ccc(-c2ccc(N)c(Cl)c2)cc1Cl`: the result was inactive.
Still for that read-out and setting: as for `CCOP(=S)(OCC)Oc1nc(Cl)c(Cl)cc1Cl`, the entry is “inactive”.
In the case of `CC(C)c1ccc(CO)cc1`, the result was inactive.
Still for that read-out and setting: in the case of `CCSC(C)CC1CC(=O)C(C(CC)=NOC/C=C/Cl)=C(O)C1` (stereo not given) it was “inactive”.
On the same count and under the same terms, in the case of `Oc1ccc(-c2ccccc2)cc1` it was “inactive”; in that of `O=c1[nH]c(=O)[nH]c(=O)[nH]1`, “inactive”.
Still for that read-out and setting: as for `CCOP(=S)(OCC)SCSP(=S)(OCC)OCC`, the entry is “inactive”.
Turning to `Nc1cccc2ccccc12`, the AC50 was 20 µM (active).
Take `CN(C)N=O`: the outcome was inactive.
With `CCOC(=O)/C=C(C)/C=C/C[C@@H](C)CCCC(C)C`, the AC50 is 20 µM (active).
In the case of `CC(C)(OO)c1ccccc1`, the outcome was inactive.
With `C[C@@H]1C[C@@H]([C@H](O)CC2CC(=O)NC(=O)C2)C(=O)[C@@H](C)C1`, the AC50 was 8.61 µM (active).
In the case of `OCc1ccco1`, the result was inactive.
Same read-out and setting: in the case of `CCOP(=S)(OCC)SCCS(=O)(=O)CC` it was “inactive”.
For the molecule `CCC(C)(C)c1ccc(O)c(C(C)(C)CC)c1`, the AC50 is 19 µM (active).
Consider `COP(=S)(OC)Oc1ccc(S(=O)(=O)N(C)C)cc1`, for which the result was inactive.
The same measure, in the same setting: as for `C=CC(=O)OCCCCCC(C)C`, the entry is “inactive”.
With `CC(C)(c1ccccc1)c1ccc(O)c(C(C)(C)c2ccccc2)c1`, the AC50 was 12 µM (active).
As for `O=C(Nc1ccc2[nH]ccc2c1)c1cc2cc(F)ccc2n1Cc1cccc(F)c1`, the AC50 was 8.41 µM (active).
On the same count and under the same terms, in the case of `CCCCCCCCC(=O)NCc1ccc(O)c(OC)c1` it was 20 µM (active).
On to `BrCCBr`, for which the outcome was inactive.
On to `CCC(=O)C(CC(C)N(C)C)(c1ccccc1)c1ccccc1` (stereo not given), for which the outcome was inactive.
On the same count and under the same terms, as for `NC(=O)O`, the entry is “inactive”.
Consider `Oc1cccc2cccnc12`, for which the AC50 was 3.88 µM (active).
As for `O=S(=O)(c1ccc(Cl)cc1)c1ccc(Cl)cc1`, the outcome was inactive.
Turning to `COP(=S)(OC)Oc1cc(Cl)c(Cl)cc1Cl`, the AC50 was 19.1 µM (active).
For the molecule `ClC1(Cl)C2(Cl)C3(Cl)C4(Cl)C(Cl)(Cl)C5(Cl)C3(Cl)C1(Cl)C5(Cl)C24Cl` (stereo not given), the outcome was inactive.
